# ChEMBL document CHEMBL1961873, “Compounds: GSK PKIS; Assays: Nanosyn kinase panel” (2012)
# Experiments:
# [1] = target: T1, Ephrin type-B receptor 2 (Homo sapiens) (UniProt P29323); details: at 1 µM
# T1 sequence (whole entry): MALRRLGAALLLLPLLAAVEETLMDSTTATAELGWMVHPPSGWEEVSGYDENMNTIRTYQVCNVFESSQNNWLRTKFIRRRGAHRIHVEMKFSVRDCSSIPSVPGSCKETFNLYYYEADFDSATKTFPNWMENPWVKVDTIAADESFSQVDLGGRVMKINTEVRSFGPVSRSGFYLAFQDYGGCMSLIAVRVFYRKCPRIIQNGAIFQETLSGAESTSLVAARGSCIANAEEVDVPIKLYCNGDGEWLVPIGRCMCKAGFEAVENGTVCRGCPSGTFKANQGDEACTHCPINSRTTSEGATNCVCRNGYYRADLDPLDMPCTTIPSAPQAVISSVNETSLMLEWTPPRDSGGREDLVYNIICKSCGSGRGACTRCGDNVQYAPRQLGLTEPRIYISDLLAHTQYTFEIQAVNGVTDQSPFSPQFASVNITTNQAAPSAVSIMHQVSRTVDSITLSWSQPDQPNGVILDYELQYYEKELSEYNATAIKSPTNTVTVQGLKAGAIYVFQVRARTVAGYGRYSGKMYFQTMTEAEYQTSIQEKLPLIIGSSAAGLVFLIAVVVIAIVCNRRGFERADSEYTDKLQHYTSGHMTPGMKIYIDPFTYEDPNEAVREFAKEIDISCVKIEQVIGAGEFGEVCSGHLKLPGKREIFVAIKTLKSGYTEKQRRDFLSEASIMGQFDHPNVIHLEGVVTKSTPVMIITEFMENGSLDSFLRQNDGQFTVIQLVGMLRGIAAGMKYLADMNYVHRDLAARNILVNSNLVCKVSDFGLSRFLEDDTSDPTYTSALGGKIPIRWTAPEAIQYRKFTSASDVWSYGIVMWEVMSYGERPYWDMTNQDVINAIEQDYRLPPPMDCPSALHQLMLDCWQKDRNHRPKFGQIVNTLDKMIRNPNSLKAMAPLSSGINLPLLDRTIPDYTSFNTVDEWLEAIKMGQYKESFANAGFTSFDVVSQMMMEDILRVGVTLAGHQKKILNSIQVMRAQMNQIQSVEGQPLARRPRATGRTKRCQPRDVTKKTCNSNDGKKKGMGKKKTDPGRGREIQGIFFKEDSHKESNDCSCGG
# [2] = target: T2, Ephrin type-B receptor 3 (Homo sapiens) (UniProt P54753); details: at 0.1 µM
# T2 sequence (whole entry): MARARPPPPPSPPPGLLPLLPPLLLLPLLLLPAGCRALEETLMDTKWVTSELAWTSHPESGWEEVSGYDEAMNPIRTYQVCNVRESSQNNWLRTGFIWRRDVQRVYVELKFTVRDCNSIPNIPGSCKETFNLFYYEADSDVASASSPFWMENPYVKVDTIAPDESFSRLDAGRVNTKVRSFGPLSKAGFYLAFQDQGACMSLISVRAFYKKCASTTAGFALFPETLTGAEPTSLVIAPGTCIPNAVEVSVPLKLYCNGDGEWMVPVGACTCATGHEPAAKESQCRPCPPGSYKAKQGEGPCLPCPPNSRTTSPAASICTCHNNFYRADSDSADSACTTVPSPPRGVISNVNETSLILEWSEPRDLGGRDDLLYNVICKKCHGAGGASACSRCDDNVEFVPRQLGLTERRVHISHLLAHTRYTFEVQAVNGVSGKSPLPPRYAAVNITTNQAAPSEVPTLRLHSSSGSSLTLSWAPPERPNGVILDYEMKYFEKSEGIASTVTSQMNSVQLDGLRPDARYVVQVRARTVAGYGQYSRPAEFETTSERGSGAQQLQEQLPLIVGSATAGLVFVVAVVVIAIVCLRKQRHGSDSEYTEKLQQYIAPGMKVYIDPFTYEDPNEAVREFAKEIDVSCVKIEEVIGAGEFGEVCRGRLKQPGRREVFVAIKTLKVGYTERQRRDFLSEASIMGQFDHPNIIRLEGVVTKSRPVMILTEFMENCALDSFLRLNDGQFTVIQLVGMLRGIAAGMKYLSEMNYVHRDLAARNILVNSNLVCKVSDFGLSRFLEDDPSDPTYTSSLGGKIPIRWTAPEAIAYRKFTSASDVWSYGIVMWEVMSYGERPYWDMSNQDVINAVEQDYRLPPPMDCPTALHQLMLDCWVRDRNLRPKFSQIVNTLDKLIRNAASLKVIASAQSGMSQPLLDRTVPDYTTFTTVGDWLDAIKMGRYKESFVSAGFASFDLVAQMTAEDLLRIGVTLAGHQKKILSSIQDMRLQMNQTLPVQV
# [3] = target: T2, Ephrin type-B receptor 3 (Homo sapiens); details: at 1 µM
# [4] = target: T3, Ephrin type-B receptor 4 (Homo sapiens) (UniProt P54760); details: at 0.1 µM
# T3 sequence (whole entry): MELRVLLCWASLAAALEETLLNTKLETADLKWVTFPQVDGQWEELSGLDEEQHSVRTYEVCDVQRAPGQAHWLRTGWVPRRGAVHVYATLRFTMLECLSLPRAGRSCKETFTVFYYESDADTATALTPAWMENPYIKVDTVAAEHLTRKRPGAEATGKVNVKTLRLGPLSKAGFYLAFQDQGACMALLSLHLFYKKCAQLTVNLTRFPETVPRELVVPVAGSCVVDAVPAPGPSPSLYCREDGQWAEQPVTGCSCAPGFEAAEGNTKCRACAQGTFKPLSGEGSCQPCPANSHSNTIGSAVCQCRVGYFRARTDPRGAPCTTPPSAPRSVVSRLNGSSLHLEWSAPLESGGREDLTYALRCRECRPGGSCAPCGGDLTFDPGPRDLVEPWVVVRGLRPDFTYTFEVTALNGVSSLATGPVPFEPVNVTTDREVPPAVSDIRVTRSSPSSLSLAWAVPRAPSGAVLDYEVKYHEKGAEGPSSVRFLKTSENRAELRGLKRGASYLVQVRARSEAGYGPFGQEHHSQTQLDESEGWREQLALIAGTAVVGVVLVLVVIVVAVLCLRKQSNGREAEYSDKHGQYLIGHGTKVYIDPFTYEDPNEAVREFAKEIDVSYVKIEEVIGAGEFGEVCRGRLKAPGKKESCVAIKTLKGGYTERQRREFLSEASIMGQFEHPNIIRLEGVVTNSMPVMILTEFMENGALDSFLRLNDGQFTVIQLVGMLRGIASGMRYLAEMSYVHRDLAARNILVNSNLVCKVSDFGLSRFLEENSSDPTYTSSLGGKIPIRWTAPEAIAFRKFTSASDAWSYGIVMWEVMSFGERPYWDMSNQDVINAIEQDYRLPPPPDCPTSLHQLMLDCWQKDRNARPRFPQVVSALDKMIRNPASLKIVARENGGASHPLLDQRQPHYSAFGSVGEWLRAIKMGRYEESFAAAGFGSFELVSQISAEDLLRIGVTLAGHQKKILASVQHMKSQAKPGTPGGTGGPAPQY
# [5] = target: T3, Ephrin type-B receptor 4 (Homo sapiens); details: at 1 µM
# [6] = target: Receptor tyrosine-protein kinase erbB-2 (Homo sapiens) (UniProt P04626); details: at 0.1 µM
# [7] = target: Receptor tyrosine-protein kinase erbB-2 (Homo sapiens) (UniProt P04626); details: at 1 µM
# [8] = target: Receptor tyrosine-protein kinase erbB-4 (Homo sapiens) (UniProt Q15303); details: at 0.1 µM
# [9] = target: Receptor tyrosine-protein kinase erbB-4 (Homo sapiens) (UniProt Q15303); details: at 1 µM
# [10] = target: Tyrosine-protein kinase Fer (Homo sapiens) (UniProt P16591); details: at 0.1 µM
# [11] = target: Tyrosine-protein kinase Fer (Homo sapiens) (UniProt P16591); details: at 1 µM
# [12] = target: Tyrosine-protein kinase Fes/Fps (Homo sapiens) (UniProt P07332); details: at 0.1 µM
# [13] = target: Tyrosine-protein kinase Fes/Fps (Homo sapiens) (UniProt P07332); details: at 1 µM
# [14] = target: Fibroblast growth factor receptor 1 (Homo sapiens) (UniProt P11362); details: at 0.1 µM
# [15] = target: Fibroblast growth factor receptor 1 (Homo sapiens) (UniProt P11362); details: at 1 µM
# [16] = target: Fibroblast growth factor receptor 2 (Homo sapiens) (UniProt P21802); details: at 0.1 µM
# [17] = target: Fibroblast growth factor receptor 2 (Homo sapiens) (UniProt P21802); details: at 1 µM
# [18] = target: Fibroblast growth factor receptor 3 (Homo sapiens) (UniProt P22607); details: at 0.1 µM
# [19] = target: Fibroblast growth factor receptor 3 (Homo sapiens) (UniProt P22607); details: at 1 µM
# [20] = target: Fibroblast growth factor receptor 4 (Homo sapiens) (UniProt P22455); details: at 0.1 µM;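 further: values are mean percent inhibition of FGFR4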
# Fibroblast growth factor receptor 4 (Homo sapiens), sequence (P22455 22-802 limits assumed): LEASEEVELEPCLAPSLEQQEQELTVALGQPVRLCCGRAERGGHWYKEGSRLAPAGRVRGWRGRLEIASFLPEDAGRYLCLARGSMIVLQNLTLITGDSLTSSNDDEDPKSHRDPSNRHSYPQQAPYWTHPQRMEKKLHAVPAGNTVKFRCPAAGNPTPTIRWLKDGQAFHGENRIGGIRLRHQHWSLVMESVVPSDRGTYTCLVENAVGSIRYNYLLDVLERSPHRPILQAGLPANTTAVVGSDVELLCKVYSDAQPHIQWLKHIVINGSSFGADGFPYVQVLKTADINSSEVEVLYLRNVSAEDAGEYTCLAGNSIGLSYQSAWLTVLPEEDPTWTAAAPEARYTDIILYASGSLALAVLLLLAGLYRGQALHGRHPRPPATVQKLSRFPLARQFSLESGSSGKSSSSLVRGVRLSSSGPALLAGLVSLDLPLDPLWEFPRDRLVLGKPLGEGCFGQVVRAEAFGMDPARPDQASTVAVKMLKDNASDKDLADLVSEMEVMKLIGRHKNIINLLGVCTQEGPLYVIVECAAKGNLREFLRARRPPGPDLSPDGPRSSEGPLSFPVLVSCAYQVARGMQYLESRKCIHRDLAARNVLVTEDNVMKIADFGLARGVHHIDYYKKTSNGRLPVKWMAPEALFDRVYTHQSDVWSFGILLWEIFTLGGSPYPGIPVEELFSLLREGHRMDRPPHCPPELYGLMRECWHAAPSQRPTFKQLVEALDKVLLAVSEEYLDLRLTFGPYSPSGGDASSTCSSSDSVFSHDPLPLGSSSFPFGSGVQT
# Receptor tyrosine-protein kinase erbB-4 (Homo sapiens), sequence (Q15303 whole entry): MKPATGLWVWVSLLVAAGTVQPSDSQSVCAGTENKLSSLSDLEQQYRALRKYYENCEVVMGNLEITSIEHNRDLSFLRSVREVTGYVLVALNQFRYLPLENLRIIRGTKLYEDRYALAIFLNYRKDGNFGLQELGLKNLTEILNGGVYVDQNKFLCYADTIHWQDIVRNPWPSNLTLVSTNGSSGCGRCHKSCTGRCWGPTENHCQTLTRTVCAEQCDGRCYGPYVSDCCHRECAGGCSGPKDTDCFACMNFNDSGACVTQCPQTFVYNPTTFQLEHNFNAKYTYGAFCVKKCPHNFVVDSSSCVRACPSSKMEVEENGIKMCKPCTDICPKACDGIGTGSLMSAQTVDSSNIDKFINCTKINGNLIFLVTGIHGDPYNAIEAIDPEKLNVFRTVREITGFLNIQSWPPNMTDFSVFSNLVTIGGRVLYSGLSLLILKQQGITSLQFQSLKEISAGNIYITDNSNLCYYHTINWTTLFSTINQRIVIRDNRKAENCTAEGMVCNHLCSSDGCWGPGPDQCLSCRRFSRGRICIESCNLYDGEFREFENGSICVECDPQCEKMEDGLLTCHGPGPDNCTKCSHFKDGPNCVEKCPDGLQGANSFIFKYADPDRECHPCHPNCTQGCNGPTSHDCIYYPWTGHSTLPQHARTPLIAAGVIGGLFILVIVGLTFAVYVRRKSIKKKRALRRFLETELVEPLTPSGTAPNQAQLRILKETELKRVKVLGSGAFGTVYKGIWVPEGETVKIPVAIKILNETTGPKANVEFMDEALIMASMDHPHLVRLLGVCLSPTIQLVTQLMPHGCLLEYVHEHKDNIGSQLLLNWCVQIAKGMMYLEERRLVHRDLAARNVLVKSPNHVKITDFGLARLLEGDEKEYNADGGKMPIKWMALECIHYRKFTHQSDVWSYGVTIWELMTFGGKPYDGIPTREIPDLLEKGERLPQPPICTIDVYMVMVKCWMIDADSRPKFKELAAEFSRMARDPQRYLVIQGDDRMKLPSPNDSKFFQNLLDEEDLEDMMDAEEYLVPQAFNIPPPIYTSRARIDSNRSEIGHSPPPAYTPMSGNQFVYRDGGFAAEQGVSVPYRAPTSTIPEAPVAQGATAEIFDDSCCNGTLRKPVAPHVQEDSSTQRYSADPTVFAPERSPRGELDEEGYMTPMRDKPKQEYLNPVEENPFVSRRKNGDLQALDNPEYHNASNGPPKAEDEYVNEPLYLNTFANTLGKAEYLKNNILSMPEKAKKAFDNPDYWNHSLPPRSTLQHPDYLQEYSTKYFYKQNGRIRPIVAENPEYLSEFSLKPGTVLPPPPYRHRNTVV
# Fibroblast growth factor receptor 1 (Homo sapiens), sequence (P11362 22-822 limits assumed): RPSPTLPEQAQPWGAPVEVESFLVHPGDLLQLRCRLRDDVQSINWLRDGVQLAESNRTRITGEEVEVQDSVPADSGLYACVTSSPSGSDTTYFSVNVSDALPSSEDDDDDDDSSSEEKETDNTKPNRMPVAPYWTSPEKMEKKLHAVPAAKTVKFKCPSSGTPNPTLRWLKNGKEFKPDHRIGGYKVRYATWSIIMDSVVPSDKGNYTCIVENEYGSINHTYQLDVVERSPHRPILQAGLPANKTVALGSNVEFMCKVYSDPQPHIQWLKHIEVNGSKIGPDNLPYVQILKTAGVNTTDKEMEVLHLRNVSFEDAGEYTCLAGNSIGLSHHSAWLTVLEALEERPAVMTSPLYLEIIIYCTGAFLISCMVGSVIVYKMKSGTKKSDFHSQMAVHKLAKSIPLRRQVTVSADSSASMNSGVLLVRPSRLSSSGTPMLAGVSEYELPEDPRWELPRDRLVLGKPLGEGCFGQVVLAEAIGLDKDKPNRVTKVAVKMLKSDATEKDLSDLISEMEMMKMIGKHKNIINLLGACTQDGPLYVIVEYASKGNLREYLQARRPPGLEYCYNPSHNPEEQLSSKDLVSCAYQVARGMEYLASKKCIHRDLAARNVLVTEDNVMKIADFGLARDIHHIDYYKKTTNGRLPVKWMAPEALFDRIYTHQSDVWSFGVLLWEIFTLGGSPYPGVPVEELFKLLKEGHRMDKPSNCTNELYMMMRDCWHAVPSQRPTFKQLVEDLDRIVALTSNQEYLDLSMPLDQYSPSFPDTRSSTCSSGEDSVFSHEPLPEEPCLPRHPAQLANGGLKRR
# Fibroblast growth factor receptor 2 (Homo sapiens), sequence (P21802 22-821 limits assumed): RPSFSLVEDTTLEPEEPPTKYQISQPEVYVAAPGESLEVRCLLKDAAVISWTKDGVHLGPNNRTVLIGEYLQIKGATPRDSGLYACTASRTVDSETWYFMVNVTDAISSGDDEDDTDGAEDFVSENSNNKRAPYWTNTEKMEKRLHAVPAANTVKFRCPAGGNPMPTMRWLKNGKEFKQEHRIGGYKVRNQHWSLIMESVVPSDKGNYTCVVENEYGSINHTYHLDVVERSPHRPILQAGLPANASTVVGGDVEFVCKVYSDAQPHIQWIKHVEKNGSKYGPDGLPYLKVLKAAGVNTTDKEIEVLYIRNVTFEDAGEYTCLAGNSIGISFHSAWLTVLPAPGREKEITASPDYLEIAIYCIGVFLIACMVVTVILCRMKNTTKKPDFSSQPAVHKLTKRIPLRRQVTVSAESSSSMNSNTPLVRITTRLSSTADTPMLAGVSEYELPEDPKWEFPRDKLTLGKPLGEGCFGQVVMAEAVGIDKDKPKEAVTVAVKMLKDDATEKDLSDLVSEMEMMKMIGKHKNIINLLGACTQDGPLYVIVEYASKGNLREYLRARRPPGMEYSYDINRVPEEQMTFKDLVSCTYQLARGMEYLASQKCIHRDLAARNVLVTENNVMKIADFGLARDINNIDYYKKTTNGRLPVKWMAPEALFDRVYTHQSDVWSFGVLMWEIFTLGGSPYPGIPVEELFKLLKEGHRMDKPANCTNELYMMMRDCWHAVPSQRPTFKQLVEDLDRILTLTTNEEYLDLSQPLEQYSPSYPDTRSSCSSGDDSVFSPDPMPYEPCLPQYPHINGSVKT
# Tyrosine-protein kinase Fer (Homo sapiens), sequence (P16591 whole entry, looked up): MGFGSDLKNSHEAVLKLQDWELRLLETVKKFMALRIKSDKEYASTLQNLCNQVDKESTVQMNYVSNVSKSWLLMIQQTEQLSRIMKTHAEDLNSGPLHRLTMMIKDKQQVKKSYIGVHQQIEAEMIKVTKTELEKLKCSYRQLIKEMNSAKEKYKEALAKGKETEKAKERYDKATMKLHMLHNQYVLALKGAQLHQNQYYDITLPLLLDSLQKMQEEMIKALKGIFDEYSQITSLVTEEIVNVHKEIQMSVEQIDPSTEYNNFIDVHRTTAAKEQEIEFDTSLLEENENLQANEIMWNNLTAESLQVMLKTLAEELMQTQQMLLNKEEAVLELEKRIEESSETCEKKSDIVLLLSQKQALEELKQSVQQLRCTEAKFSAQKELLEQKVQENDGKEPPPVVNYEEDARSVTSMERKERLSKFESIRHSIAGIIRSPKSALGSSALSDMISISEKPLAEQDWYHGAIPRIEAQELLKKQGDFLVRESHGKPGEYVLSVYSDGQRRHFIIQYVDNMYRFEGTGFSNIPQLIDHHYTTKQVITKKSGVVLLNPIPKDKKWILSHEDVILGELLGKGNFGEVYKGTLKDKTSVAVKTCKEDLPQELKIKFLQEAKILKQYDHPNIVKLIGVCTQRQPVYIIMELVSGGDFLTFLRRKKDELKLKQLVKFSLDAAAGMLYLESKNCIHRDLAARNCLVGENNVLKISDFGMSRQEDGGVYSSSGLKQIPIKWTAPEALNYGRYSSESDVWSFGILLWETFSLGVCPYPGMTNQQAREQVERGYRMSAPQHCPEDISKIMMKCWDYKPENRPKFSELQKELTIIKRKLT
SMILES,inhibition [1] [%],inhibition [2] [%],inhibition [3] [%],inhibition [4] [%],inhibition [5] [%],inhibition [6] [%],inhibition [7] [%],inhibition [8] [%],inhibition [9] [%],inhibition [10] [%],inhibition [11] [%],inhibition [12] [%],inhibition [13] [%],inhibition [14] [%],inhibition [15] [%],inhibition [16] [%],inhibition [17] [%],inhibition [18] [%],inhibition [19] [%],inhibition [20] [%]
CN(c1ccc(NC(=O)Nc2ccc(OC(F)(F)F)cc2)cc1)c1ccnc(Nc2cccc(S(N)(=O)=O)c2)n1,54.8,3.87,8.25,1.79,30.7,2.39,4.23,7.13,14.5,12.6,60.4,4.7,21.8,2.49,20.3,16.2,53.9,3.87,23.3,-0.53
Cc1ccc(C(=O)NC2CC2)cc1-c1ccc2[nH]ncc2c1,-4.6,-8.95,-5.96,-2.42,-0.31,-5.76,-4.83,–,–,-2.95,0.05,-3.18,-3.34,-0.69,-5.16,-3.95,-3.78,-5.18,0.28,1.43
CN(C)C(=O)O[C@H]1CN[C@H](C#Cc2cc3ncnc(Nc4ccc(OCc5cccc(F)c5)c(Cl)c4)c3s2)C1,14.1,4.55,5.69,2.43,3.92,4,50.4,92.5,120,1.02,-0.03,2.17,3.06,2.33,5.24,2.11,7.78,5.3,5.64,0.8
Cc1ccc2c(-c3ccnc(Nc4ccc5c(c4)OCCO5)n3)c(-c3ccc(C(F)(F)F)cc3)nn2n1,1.37,-0.21,2.22,-1.12,1.46,2.13,4.1,3.46,16.3,0.5,-0.37,0.95,0.4,0.28,1.17,-1.07,0.36,-1.98,1,1.94
COc1cccc(-n2ncc3c(N/N=C/c4ccc(S(C)(=O)=O)cc4)ncnc32)c1,11.5,-0.24,-2.08,-0.79,6.93,2.7,3.96,7.91,7.9,1.13,2.49,0.5,0.07,3.99,0.92,-2.62,4.85,1.85,4.08,-2.71
COC(=O)c1ccc2c(c1)C(=Cc1cc(Br)c(O)c(Br)c1)C(=O)N2,7.02,2.1,3.26,2.41,3.68,-0.98,3.44,3.22,14.2,-1.52,7.48,3.27,4.01,3.15,6.87,7.19,8.86,8.03,5.51,4.35
NS(=O)(=O)c1ccc(NC=C2C(=O)Nc3ccc4ncsc4c32)cc1,26.1,5.96,2.98,4.95,12.2,1.93,-0.87,17.8,11.2,5.32,27.7,12.3,17.1,13.4,41.9,31.5,63.8,–,65,-2.6
NS(=O)(=O)c1ccc(N/N=C2\C(=O)Nc3ccc(Cl)cc32)cc1,6.46,3.51,2.43,1.05,2.86,2.29,4.3,4.78,–,2.95,7.24,2.52,2.84,1.63,1,2.43,14.7,5.81,13,-1.18
Cc1ccc(Nc2ccnc(Nc3cccc(C(N)=O)c3)n2)cc1O,38.6,0.29,-0.39,2.22,29.1,2.41,5.7,6.84,20.2,4.75,23.4,2.5,10.7,4.6,34.8,1.51,26.6,3.55,18.4,-3.61
NS(=O)(=O)c1cccc(-c2cc3ccncc3cc2OCc2ccccc2)c1,9.74,6.23,4.28,2.45,2.84,1.13,-3.29,8.81,9.16,3.7,4.16,4.25,7.11,8.63,10.7,9.37,15.6,8.37,13,0.02
Nc1ccc(C#Cc2cncnc2Nc2ccc(OCc3cccc(F)c3)c(Cl)c2)cc1,6.65,3.43,3.54,0.47,2.45,5.63,10.1,12.9,54.4,2.93,1.48,2.44,2.24,2.53,4.37,3.89,4.27,3.12,4.49,2.37
COc1cc2ncnc(Nc3ccc(C)c(O)c3)c2cc1OC,41.4,6.58,2.9,8.74,36.9,7.8,26.3,31.7,68.7,4.24,7.9,2.91,3.54,4.9,17.2,5.64,15.8,6.03,10.2,-0.45
Cc1ccc(NC(=O)CC2CC2)cc1-c1ccc(C(=O)NCC2CC2)cc1,11.6,4.23,3.77,0.66,3.43,0.13,3.41,6.43,8.12,4.27,7.65,2.28,4,5.11,4.06,1.09,4.24,2.17,3.92,-2.17
FC(F)(F)c1ccc(-c2nn3ncccc3c2-c2ccnc(Nc3ccc4c(c3)OCCO4)n2)cc1,36.7,-5.93,-4.69,0.48,10.2,3.02,12.5,6.46,43.5,7.67,12.1,-0.13,1.22,7.55,6.28,6.74,11.1,6.49,6.94,6.29
